The source of these data is PubChem BioAssay.

A number with no mark means an inactive call. The rule behind the calls is not given here.

In general, inhibition refers to the drop in the measured response relative to a control, in per cent.

Sequence of Lethal factor (Bacillus anthracis) (P15917 whole entry, looked up): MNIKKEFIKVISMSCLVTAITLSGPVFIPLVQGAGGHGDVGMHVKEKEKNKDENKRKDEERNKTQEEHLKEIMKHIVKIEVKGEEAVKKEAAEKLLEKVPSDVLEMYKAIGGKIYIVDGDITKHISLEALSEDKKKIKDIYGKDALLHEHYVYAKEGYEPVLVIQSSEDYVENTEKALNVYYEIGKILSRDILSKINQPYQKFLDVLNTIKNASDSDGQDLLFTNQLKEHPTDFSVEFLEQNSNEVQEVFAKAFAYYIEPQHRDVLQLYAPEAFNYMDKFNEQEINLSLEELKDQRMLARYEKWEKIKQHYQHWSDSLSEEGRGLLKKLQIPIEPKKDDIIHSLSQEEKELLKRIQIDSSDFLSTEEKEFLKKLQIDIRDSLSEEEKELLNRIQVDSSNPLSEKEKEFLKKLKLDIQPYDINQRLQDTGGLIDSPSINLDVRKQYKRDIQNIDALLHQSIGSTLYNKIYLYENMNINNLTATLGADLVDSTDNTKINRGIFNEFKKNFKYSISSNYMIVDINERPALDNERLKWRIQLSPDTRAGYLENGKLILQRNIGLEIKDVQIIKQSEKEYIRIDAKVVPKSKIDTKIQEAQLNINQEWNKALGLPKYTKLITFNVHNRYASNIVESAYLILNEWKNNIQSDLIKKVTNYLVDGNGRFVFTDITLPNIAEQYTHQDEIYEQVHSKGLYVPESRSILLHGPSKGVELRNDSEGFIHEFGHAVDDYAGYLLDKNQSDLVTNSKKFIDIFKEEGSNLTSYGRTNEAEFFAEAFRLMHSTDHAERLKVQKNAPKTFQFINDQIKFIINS

The assay concerns the target Lethal factor (Bacillus anthracis) (UniProt P15917). The assay is described as follows: Bacillus anthracis lethal factor inhibition, microsphere flow cytometry protease assay, validation at 10 µM (AID 588461). The settings on record: multiplex microsphere protease cleavage assay, stronger effect = higher value.
With `CC(C)CCOCC(=O)Nc1cccc(C(=O)O)c1`, the inhibition was -0.3%.
The figure for `COc1ccc(C(=O)N2c3cc4c(cc3C(C)=CC2(C)C)OCO4)cc1` is 4%; for `CC[C@H]1OC(=O)[C@H](C)[C@@H](O[C@H]2C[C@@](C)(OC)[C@@H](O)[C@H](C)O2)[C@H](C)[C@@H](O[C@@H]2O[C@H](C)C[C@H](N(C)C)[C@H]2O)[C@](C)(O)C[C@@H](C)[C@@H]2N[C@@H](COCCOC)O[C@H]([C@H]2C)[C@]1(C)O` it is -1.4%.
The figure for `CSCCC(NC(=O)/C(=C/c1ccc2c(c1)OCO2)NC(=O)c1cccc([N+](=O)[O-])c1)C(=O)O` (stereo not drawn) is -9.5%; for `CCCCC[C@H](O)/C=C/[C@@H]1[C@@H](CCCCCCC(=O)O)[C@@H](O)C[C@H]1O` it is 0.1%.
The figure for `C[C@@H]1C[C@H]2[C@@H]3C[C@H](F)C4=CC(=O)C=C[C@]4(C)[C@@]3(F)[C@@H](O)C[C@]2(C)[C@@]1(O)C(=O)COC(=O)C(C)(C)C` is 3.4%; for `COc1ccc(CNC(=O)N[C@H](C(=O)O)C(C)C)cc1OC` it is -8.3%.
Regarding `O=C(NCCN1CCN(c2ccccc2)CC1)c1cccc(Br)c1`, the inhibition is -6.4%.
In the case of `Cn1c(=O)c(C(=O)NCCO)c(O)c2ccccc21`, the inhibition was -2.2%.
As for `CNc1c2c(nn1C)CCCC2`, the inhibition is -3.5%.
To `OCCN1CCN(CCCN2c3ccccc3Sc3ccc(Cl)cc32)CC1` belongs 1.2%.
To `O=C(/C=C/c1ccco1)N1CCN(c2ccccc2)CC1` belongs -0.6%.
Regarding `O=c1c2ccccc2nc2n1-c1ccccc1CCC2`, the inhibition was 12.2%.
